# Source: article PMC11006913
# Legend:
# Experiment in all cases: PBM; 200 nM protein, PBS
# Settings in all cases: dsDNA, one strand shown
# SHOX [1] = molecular target: SHOX (Homo sapiens, UniProt O15266 103-189)
# ALX1 [2] = molecular target: ALX1 (Homo sapiens, UniProt Q15699 118-204, L144V)
# ALX3 [3] = molecular target: ALX3 (Homo sapiens, UniProt O95076 139-225, N203Q)
# SHOX [4] = molecular target: SHOX (Homo sapiens, UniProt O15266 103-189, R173C)
# ALX1 [5] = molecular target: ALX1 (Homo sapiens, UniProt Q15699 118-204, L144R)
# Sequence of ALX1 (Homo sapiens, UniProt Q15699 118-204, L144R) (Q15699 118-204 L144R): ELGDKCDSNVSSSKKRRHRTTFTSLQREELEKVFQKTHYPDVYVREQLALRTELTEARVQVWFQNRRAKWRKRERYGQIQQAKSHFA
# ALX3 [6] = molecular target: ALX3 (Homo sapiens, UniProt O95076 139-225)
# Sequence of ALX3 (Homo sapiens, UniProt O95076 139-225) (O95076 139-225): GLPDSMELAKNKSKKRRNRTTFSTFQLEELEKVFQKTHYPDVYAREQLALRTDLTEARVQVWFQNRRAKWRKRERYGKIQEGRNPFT
# VAX1 [7] = molecular target: VAX1 (Homo sapiens, UniProt Q5SQQ9 86-172)
# Sequence of VAX1 (Homo sapiens, UniProt Q5SQQ9 86-172) (Q5SQQ9 86-172): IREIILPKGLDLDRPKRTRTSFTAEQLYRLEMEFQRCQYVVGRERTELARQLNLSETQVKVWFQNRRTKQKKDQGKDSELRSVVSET
# ALX3 [8] = molecular target: ALX3 (Homo sapiens, UniProt O95076 139-225, L168Q)
# Sequence of ALX3 (Homo sapiens, UniProt O95076 139-225, L168Q) (O95076 139-225 L168Q): as the sequence (O95076 139-225) above, with L30Q counted along it
# ALX3 [9] = molecular target: ALX3 (Homo sapiens, UniProt O95076 139-225, L168V)
# Sequence of ALX3 (Homo sapiens, UniProt O95076 139-225, L168V) (O95076 139-225 L168V): as the sequence (O95076 139-225) above, with L30V counted along it
# VAX1 [10] = molecular target: VAX1 (Homo sapiens, UniProt Q5SQQ9 86-172, T142I)
# Sequence of VAX1 (Homo sapiens, UniProt Q5SQQ9 86-172, T142I) (Q5SQQ9 86-172 T142I): as the sequence (Q5SQQ9 86-172) above, with T57I counted along it
# ALX1 [11] = molecular target: ALX1 (Homo sapiens, UniProt Q15699 118-204)
# Sequence of ALX1 (Homo sapiens, UniProt Q15699 118-204) (Q15699 118-204): as the sequence (Q15699 118-204 L144R) above, with R27L counted along it
# ALX3 [12] = molecular target: ALX3 (Homo sapiens, UniProt O95076 139-225, N203S)
# Sequence of ALX3 (Homo sapiens, UniProt O95076 139-225, N203S) (O95076 139-225 N203S): as the sequence (O95076 139-225) above, with N65S counted along it
# VAX1 [13] = molecular target: VAX1 (Homo sapiens, UniProt Q5SQQ9 86-172, K157R)
# Sequence of VAX1 (Homo sapiens, UniProt Q5SQQ9 86-172, K157R) (Q5SQQ9 86-172 K157R): as the sequence (Q5SQQ9 86-172) above, with K72R counted along it
# HOXD13 [14] = molecular target: HOXD13 (Homo sapiens, UniProt P35453 263-343, T313R)
# Sequence of HOXD13 (Homo sapiens, UniProt P35453 263-343, T313R) (P35453 263-343 T313R): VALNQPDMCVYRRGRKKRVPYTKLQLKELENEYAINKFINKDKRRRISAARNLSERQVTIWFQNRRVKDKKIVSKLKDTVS
# HOXC9 = HOXC9 (Homo sapiens, UniProt P31274 178-260, R222W)
# Sequence of HOXC9 (P31274 178-260 R222W): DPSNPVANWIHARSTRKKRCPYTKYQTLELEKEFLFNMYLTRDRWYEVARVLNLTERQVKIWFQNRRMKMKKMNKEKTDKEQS
# HOXD13 [15] = molecular target: HOXD13 (Homo sapiens, UniProt P35453 263-343)
# Sequence of HOXD13 (Homo sapiens, UniProt P35453 263-343) (P35453 263-343): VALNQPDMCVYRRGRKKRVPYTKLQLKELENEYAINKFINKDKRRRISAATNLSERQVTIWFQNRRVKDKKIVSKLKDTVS
# HOXD13 [16] = molecular target: HOXD13 (Homo sapiens, UniProt P35453 263-343, T313A)
# Sequence of HOXD13 (Homo sapiens, UniProt P35453 263-343, T313A) (P35453 263-343 T313A): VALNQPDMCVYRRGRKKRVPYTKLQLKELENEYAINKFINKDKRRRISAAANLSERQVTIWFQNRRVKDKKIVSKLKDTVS
# NKX3-2 [17] = molecular target: NKX3-2 (Homo sapiens, UniProt P78367 192-278, P234S)
# Sequence of NKX3-2 (Homo sapiens, UniProt P78367 192-278, P234S) (P78367 192-278 P234S): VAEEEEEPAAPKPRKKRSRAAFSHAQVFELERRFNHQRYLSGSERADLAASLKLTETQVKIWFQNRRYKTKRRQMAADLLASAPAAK
# NKX3-2 [18] = molecular target: NKX3-2 (Homo sapiens, UniProt P78367 192-278)
# Sequence of NKX3-2 (Homo sapiens, UniProt P78367 192-278) (P78367 192-278): as the sequence (P78367 192-278 P234S) above, with S43P counted along it
# Sequence of SHOX (Homo sapiens, UniProt O15266 103-189) (O15266 103-189): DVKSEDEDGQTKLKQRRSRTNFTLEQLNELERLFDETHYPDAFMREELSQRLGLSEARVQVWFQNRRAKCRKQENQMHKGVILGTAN
# Sequence of ALX3 (Homo sapiens, UniProt O95076 139-225, N203Q) (O95076 139-225 N203Q): as the sequence (O95076 139-225) above, with N65Q counted along it
# Sequence of SHOX (Homo sapiens, UniProt O15266 103-189, R173C) (O15266 103-189 R173C): as the sequence (O15266 103-189) above, with R71C counted along it
# Sequence of ALX1 (Homo sapiens, UniProt Q15699 118-204, L144V) (Q15699 118-204 L144V): as the sequence (Q15699 118-204 L144R) above, with R27V counted along it
sequence,measurement,setting,value
CAGCCGCG,binding signal,SHOX [1],"7.08 upbm affinity estimate (log intensity, higher = more binding, comparable within an allelic series)"
same,binding signal,ALX1 [2],"6.48 upbm affinity estimate (log intensity, higher = more binding, comparable within an allelic series)"
same,binding signal,ALX3 [3],"7.74 upbm affinity estimate (log intensity, higher = more binding, comparable within an allelic series)"
same,binding signal,SHOX [4],"7.07 upbm affinity estimate (log intensity, higher = more binding, comparable within an allelic series)"
same,binding signal,ALX1 [5],"6.44 upbm affinity estimate (log intensity, higher = more binding, comparable within an allelic series)"
same,binding signal,ALX3 [6],"7.7 upbm affinity estimate (log intensity, higher = more binding, comparable within an allelic series)"
same,binding signal,VAX1 [7],"7 upbm affinity estimate (log intensity, higher = more binding, comparable within an allelic series)"
same,binding signal,ALX3 [8],"7.68 upbm affinity estimate (log intensity, higher = more binding, comparable within an allelic series)"
same,binding signal,ALX3 [9],"7.67 upbm affinity estimate (log intensity, higher = more binding, comparable within an allelic series)"
same,binding signal,VAX1 [10],"7.24 upbm affinity estimate (log intensity, higher = more binding, comparable within an allelic series)"
same,binding signal,ALX1 [11],"6.47 upbm affinity estimate (log intensity, higher = more binding, comparable within an allelic series)"
same,binding signal,ALX3 [12],"7.74 upbm affinity estimate (log intensity, higher = more binding, comparable within an allelic series)"
same,binding signal,VAX1 [13],"7.13 upbm affinity estimate (log intensity, higher = more binding, comparable within an allelic series)"
CCGGGCGA,binding signal,SHOX [1],"7.31 upbm affinity estimate (log intensity, higher = more binding, comparable within an allelic series)"
same,binding signal,SHOX [4],"7.22 upbm affinity estimate (log intensity, higher = more binding, comparable within an allelic series)"
CCAGTTTA,binding signal,SHOX [1],"8.2 upbm affinity estimate (log intensity, higher = more binding, comparable within an allelic series)"
same,binding signal,SHOX [4],"7.55 upbm affinity estimate (log intensity, higher = more binding, comparable within an allelic series)"
CCGGGAAA,binding signal,SHOX [1],"7.25 upbm affinity estimate (log intensity, higher = more binding, comparable within an allelic series)"
same,binding signal,SHOX [4],"7.26 upbm affinity estimate (log intensity, higher = more binding, comparable within an allelic series)"
GGCTGGCA,binding signal,SHOX [1],"7.2 upbm affinity estimate (log intensity, higher = more binding, comparable within an allelic series)"
same,binding signal,SHOX [4],"7.13 upbm affinity estimate (log intensity, higher = more binding, comparable within an allelic series)"
GGACGTCC,binding signal,SHOX [1],"7.52 upbm affinity estimate (log intensity, higher = more binding, comparable within an allelic series)"
same,binding signal,ALX3 [3],"7.88 upbm affinity estimate (log intensity, higher = more binding, comparable within an allelic series)"
same,binding signal,SHOX [4],"7.3 upbm affinity estimate (log intensity, higher = more binding, comparable within an allelic series)"
same,binding signal,ALX3 [6],"7.9 upbm affinity estimate (log intensity, higher = more binding, comparable within an allelic series)"
same,binding signal,VAX1 [7],"7.88 upbm affinity estimate (log intensity, higher = more binding, comparable within an allelic series)"
same,binding signal,ALX3 [8],"7.79 upbm affinity estimate (log intensity, higher = more binding, comparable within an allelic series)"
same,binding signal,ALX3 [9],"7.85 upbm affinity estimate (log intensity, higher = more binding, comparable within an allelic series)"
same,binding signal,VAX1 [10],"7.46 upbm affinity estimate (log intensity, higher = more binding, comparable within an allelic series)"
same,binding signal,ALX3 [12],"7.79 upbm affinity estimate (log intensity, higher = more binding, comparable within an allelic series)"
same,binding signal,VAX1 [13],"7.64 upbm affinity estimate (log intensity, higher = more binding, comparable within an allelic series)"
CTCCGCCA,binding signal,SHOX [1],"7.21 upbm affinity estimate (log intensity, higher = more binding, comparable within an allelic series)"
same,binding signal,SHOX [4],"7.21 upbm affinity estimate (log intensity, higher = more binding, comparable within an allelic series)"
ATATTAAA,binding signal,SHOX [1],"9.92 upbm affinity estimate (log intensity, higher = more binding, comparable within an allelic series)"
same,binding signal,ALX3 [3],"8.59 upbm affinity estimate (log intensity, higher = more binding, comparable within an allelic series)"
same,binding signal,HOXD13 [14],"10.7 upbm affinity estimate (log intensity, higher = more binding, comparable within an allelic series)"
same,binding signal,HOXC9,"11.1 upbm affinity estimate (log intensity, higher = more binding, comparable within an allelic series)"
same,binding signal,ALX3 [12],"8.68 upbm affinity estimate (log intensity, higher = more binding, comparable within an allelic series)"
CCCCTTCC,binding signal,SHOX [1],"7.19 upbm affinity estimate (log intensity, higher = more binding, comparable within an allelic series)"
same,binding signal,SHOX [4],"7.03 upbm affinity estimate (log intensity, higher = more binding, comparable within an allelic series)"
AGCCGCCG,binding signal,SHOX [1],"7.12 upbm affinity estimate (log intensity, higher = more binding, comparable within an allelic series)"
same,binding signal,HOXD13 [14],"9.48 upbm affinity estimate (log intensity, higher = more binding, comparable within an allelic series)"
same,binding signal,SHOX [4],"7.19 upbm affinity estimate (log intensity, higher = more binding, comparable within an allelic series)"
same,binding signal,HOXD13 [15],"9.52 upbm affinity estimate (log intensity, higher = more binding, comparable within an allelic series)"
same,binding signal,HOXD13 [16],"9.57 upbm affinity estimate (log intensity, higher = more binding, comparable within an allelic series)"
CCAAGGAG,binding signal,SHOX [1],"7.32 upbm affinity estimate (log intensity, higher = more binding, comparable within an allelic series)"
same,binding signal,SHOX [4],"7.21 upbm affinity estimate (log intensity, higher = more binding, comparable within an allelic series)"
CCTGGGGC,binding signal,SHOX [1],"7.08 upbm affinity estimate (log intensity, higher = more binding, comparable within an allelic series)"
same,binding signal,ALX3 [3],"7.67 upbm affinity estimate (log intensity, higher = more binding, comparable within an allelic series)"
same,binding signal,SHOX [4],"7.09 upbm affinity estimate (log intensity, higher = more binding, comparable within an allelic series)"
same,binding signal,ALX3 [6],"7.69 upbm affinity estimate (log intensity, higher = more binding, comparable within an allelic series)"
same,binding signal,ALX3 [8],"7.69 upbm affinity estimate (log intensity, higher = more binding, comparable within an allelic series)"
same,binding signal,ALX3 [9],"7.65 upbm affinity estimate (log intensity, higher = more binding, comparable within an allelic series)"
same,binding signal,ALX3 [12],"7.61 upbm affinity estimate (log intensity, higher = more binding, comparable within an allelic series)"
CCTGAGAG,binding signal,SHOX [1],"7.19 upbm affinity estimate (log intensity, higher = more binding, comparable within an allelic series)"
same,binding signal,SHOX [4],"7.25 upbm affinity estimate (log intensity, higher = more binding, comparable within an allelic series)"
CCAATCAC,binding signal,SHOX [1],"8.6 upbm affinity estimate (log intensity, higher = more binding, comparable within an allelic series)"
same,binding signal,SHOX [4],"7.61 upbm affinity estimate (log intensity, higher = more binding, comparable within an allelic series)"
same,binding signal,VAX1 [7],"8.98 upbm affinity estimate (log intensity, higher = more binding, comparable within an allelic series)"
same,binding signal,VAX1 [13],"8.89 upbm affinity estimate (log intensity, higher = more binding, comparable within an allelic series)"
CCAAACGG,binding signal,SHOX [1],"7.11 upbm affinity estimate (log intensity, higher = more binding, comparable within an allelic series)"
same,binding signal,SHOX [4],"7.21 upbm affinity estimate (log intensity, higher = more binding, comparable within an allelic series)"
GACAGCCC,binding signal,SHOX [1],"7.16 upbm affinity estimate (log intensity, higher = more binding, comparable within an allelic series)"
same,binding signal,SHOX [4],"7.16 upbm affinity estimate (log intensity, higher = more binding, comparable within an allelic series)"
CCGTGGCC,binding signal,SHOX [1],"7.18 upbm affinity estimate (log intensity, higher = more binding, comparable within an allelic series)"
same,binding signal,SHOX [4],"7.22 upbm affinity estimate (log intensity, higher = more binding, comparable within an allelic series)"
ATTACCTA,binding signal,SHOX [1],"9.59 upbm affinity estimate (log intensity, higher = more binding, comparable within an allelic series)"
same,binding signal,NKX3-2 [17],"11.2 upbm affinity estimate (log intensity, higher = more binding, comparable within an allelic series)"
same,binding signal,NKX3-2 [18],"11.2 upbm affinity estimate (log intensity, higher = more binding, comparable within an allelic series)"
CGGCCTCC,binding signal,SHOX [1],"6.98 upbm affinity estimate (log intensity, higher = more binding, comparable within an allelic series)"
same,binding signal,SHOX [4],"7.08 upbm affinity estimate (log intensity, higher = more binding, comparable within an allelic series)"
